Measurements taken from article PMC8384837, “Expanding the binding specificity for RNA recognition by a PUF domain”.

Legend:
Assay in all cases: yeast three-hybrid, YBZ-1, SC-Leu-His + 0.5 mM 3-AT, 4 days
Details in all cases: tags: N-Gal4 AD-HA kept; label: inside an RPR1-promoter hybrid RNA with tandem MS2 sites; ssRNA
[1] = biological target: PUM1 PUF domain R5-PFP (Homo sapiens, UniProt Q14671 828-1176, C1007P;R1008F;Q1011P)
How it was run: (§1)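 A centromeric plasmid in strain YBZ-1 co-expressed Pumilio-1 PUF domain libraries, randomized at the three base-contacting residues of each repeat, with matching RNA elements; the strain carries a LexA–MS2 coat fusion and a HIS3 reporter. After four days on SC-Leu (input) or SC-Leu-His + 0.5 mM 3-AT (selection), the repeat regions were PCR-amplified and Illumina-sequenced. The interaction score is the log change in variant frequency from input to selection, using log2 and a pseudocount of 1 where absent.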

[2] = biological target: PUM1 PUF domain R5-TRL (Homo sapiens, UniProt Q14671 828-1176, C1007T;Q1011L)
How it was run: as §1

[3] = biological target: PUM1 PUF domain R3-PYL (Homo sapiens, UniProt Q14671 828-1176, C935P;R936Y;Q939L)
How it was run: as §1

[4] = biological target: PUM1 PUF domain R4-GMG (Homo sapiens, UniProt Q14671 828-1176, N971G;H972M;Q975G)
How it was run: as §1

[5] = biological target: PUM1 PUF domain R3-LFR (Homo sapiens, UniProt Q14671 828-1176, C935L;R936F;Q939R)
How it was run: as §1

[6] = biological target: T1, PUM1 PUF domain R6-THR (Homo sapiens, UniProt Q14671 828-1176, N1043T;Y1044H;Q1047R)
T1 sequence: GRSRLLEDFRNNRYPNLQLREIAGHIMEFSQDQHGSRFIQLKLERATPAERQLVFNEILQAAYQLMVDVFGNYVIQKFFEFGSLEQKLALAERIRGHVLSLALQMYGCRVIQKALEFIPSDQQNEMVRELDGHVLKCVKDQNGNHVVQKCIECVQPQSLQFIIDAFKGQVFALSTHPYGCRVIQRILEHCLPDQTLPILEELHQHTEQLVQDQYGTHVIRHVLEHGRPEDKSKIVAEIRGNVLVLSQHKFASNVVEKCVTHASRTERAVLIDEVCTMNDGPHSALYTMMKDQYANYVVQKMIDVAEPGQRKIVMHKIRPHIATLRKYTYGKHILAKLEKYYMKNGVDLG
How it was run: as §1

[7] = biological target: PUM1 PUF domain R1-RSS (Homo sapiens, UniProt Q14671 828-1176, S863R;R864S;Q867S)
How it was run: as §1

[8] = biological target: PUM1 PUF domain R8-PWN (Homo sapiens, UniProt Q14671 828-1176, N1122P;Y1123W;Q1126N)
How it was run: as §1

[9] = biological target: PUM1 PUF domain R4-VNG (Homo sapiens, UniProt Q14671 828-1176, N971V;H972N;Q975G)
How it was run: as §1

[10] = biological target: PUM1 PUF domain R3-FRD (Homo sapiens, UniProt Q14671 828-1176, C935F;Q939D)
How it was run: as §1

Q: With “GGCUAGAACUAGUGGAUCCCCCGGCGCCCGGCGGCUCGAGCCCGGGUAAGUGUAAAUAGUCUGCAUGCCGCCGGGCGCCAUGCCUGCAGGUCGACUCUAGAAAACAUG” as the sequence, how does the binding signal [1] read?
A: 4.69 log2 enrichment (interaction score)

Q: What about the binding signal [2] of the same sequence?
A: 3.3 log2 enrichment (interaction score)

Q: And the binding signal [3]?
A: 5.55 log2 enrichment (interaction score)

Q: What about the binding signal [4] of the same sequence?
A: 1.25 log2 enrichment (interaction score)

Q: What about the binding signal [5] of the same sequence?
A: 1.74 log2 enrichment (interaction score)

Q: And the binding signal [6]?
A: 3.12 log2 enrichment (interaction score)

Q: How did the binding signal [7] turn out when “GGCUAGAACUAGUGGAUCCCCCGGCGCCCGGCGGCUCGAGCCCGGGUAAGUGUAAAUCGUCUGCAUGCCGCCGGGCGCCAUGCCUGCAGGUCGACUCUAGAAAACAUG” was run?
A: 3.93 log2 enrichment (interaction score)

Q: With “GGCUAGAACUAGUGGAUCCCCCGGCGCCCGGCGGCUCGAGCCCGGGUAAGUGUUAAUAGUCUGCAUGCCGCCGGGCGCCAUGCCUGCAGGUCGACUCUAGAAAACAUG” as the sequence, how does the binding signal [2] read?
A: 2.18 log2 enrichment (interaction score)

Q: With “GGCUAGAACUAGUGGAUCCCCCGGCGCCCGGCGGCUCGAGCCCGGGUAAGCGUAAAUAGUCUGCAUGCCGCCGGGCGCCAUGCCUGCAGGUCGACUCUAGAAAACAUG” as the sequence, how does the binding signal [8] read?
A: 3.44 log2 enrichment (interaction score)

Q: “GGCUAGAACUAGUGGAUCCCCCGGCGCCCGGCGGCUCGAGCCCGGGUAAGUGUAAAUGGUCUGCAUGCCGCCGGGCGCCAUGCCUGCAGGUCGACUCUAGAAAACAUG” was tested. Which binding signal [7] did it give?
A: 2.55 log2 enrichment (interaction score)

Q: How did the binding signal [4] turn out when “GGCUAGAACUAGUGGAUCCCCCGGCGCCCGGCGGCUCGAGCCCGGGUAAGUGUAUAUAGUCUGCAUGCCGCCGGGCGCCAUGCCUGCAGGUCGACUCUAGAAAACAUG” was run?
A: 2.85 log2 enrichment (interaction score)

Q: And the binding signal [9]?
A: 2.54 log2 enrichment (interaction score)

Q: How did the binding signal [5] turn out when “GGCUAGAACUAGUGGAUCCCCCGGCGCCCGGCGGCUCGAGCCCGGGUAAGUGUAAUUAGUCUGCAUGCCGCCGGGCGCCAUGCCUGCAGGUCGACUCUAGAAAACAUG” was run?
A: 5 log2 enrichment (interaction score)

Q: For “GGCUAGAACUAGUGGAUCCCCCGGCGCCCGGCGGCUCGAGCCCGGGUAAGUGUAAGUAGUCUGCAUGCCGCCGGGCGCCAUGCCUGCAGGUCGACUCUAGAAAACAUG”, which binding signal [5] is on record?
A: 5.96 log2 enrichment (interaction score)

Q: And the binding signal [10]?
A: 5.68 log2 enrichment (interaction score)

Q: Which binding signal [7] does the source give for “GGCUAGAACUAGUGGAUCCCCCGGCGCCCGGCGGCUCGAGCCCGGGUAAGUGUAAAUUGUCUGCAUGCCGCCGGGCGCCAUGCCUGCAGGUCGACUCUAGAAAACAUG” here?
A: 3.21 log2 enrichment (interaction score)
